# Measured values published in the supplement of paper PMC6555819.
# Columns and labels:
# Test in all cases: PBM binding z-score (relative to random genomic background probes); higher = stronger binding; sequences stand for … in GC…GCGATTGACAGCGTAGAATGAAGG
# [1] = system: RARg:RXRa (NR concentration 270 nM, RXRa partner concentration 90 nM)
# Procedure, shortened: (§1)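 Ligand-free nuclear receptor dimers were applied to custom Agilent 4×180K protein-binding microarrays whose double-stranded probes carried direct-repeat seeds, single-nucleotide variants, half-site ablations and random human genomic background sequences in 34-nt variable regions. Incubation lasted 1 h. Binding z-scores were computed against the random background probes from regression-normalized fluorescence.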
# [2] = system: RARg homodimer (NR concentration 270 nM)
# Procedure, shortened: as §1
# [3] = system: RXRa DBDmut IVT, anti-RXR (DBD mutation: RXRa K156A/R161A, NR concentration 90 nM)
# Procedure, shortened: as §1
# [4] = system: RXRa homodimer (NR concentration 180 nM)
# Procedure, shortened: as §1
# [5] = system: THRa:RXRa (NR concentration 90 nM, RXRa partner concentration 90 nM)
# Procedure, shortened: as §1
# [6] = system: THRa homodimer (NR concentration 90 nM)
# Procedure, shortened: as §1
# [7] = system: VDR homodimer (NR concentration 270 nM)
# Procedure, shortened: as §1
Sequence,PBM binding z-score [1],PBM binding z-score [2],PBM binding z-score [3],PBM binding z-score [4],PBM binding z-score [5],PBM binding z-score [6],PBM binding z-score [7]
TACCCTAGGTCATTCAGGGGCCAGTATAGAAAGC,6.19,5.02,1.56,3.18,3.65,1.29,1.84
ATCGAAAGGTCGAAGGTGAGCATACCCACCCGAA,4.35,3.86,0.654,5.22,2.36,0.23,0.602
CGTCAAAGTCCAAGGTAACGTAACAGAAAGCAGC,0.398,1.1,1.15,-0.0038,1.31,0.878,0.231
GCTAGTTGGTCAGTAAAAGGTGACACACCGGTCG,1.58,1.17,-0.429,0.87,0.938,-0.422,-0.475
TTGCCAAGGTGAAAGGTCGTTGATGCACGCCTTG,4.33,2.25,0.468,5.91,3.3,0.784,1.34
ATCGAAAGGTCGTGAGGTAAGTATACAGAAAGGC,4.63,3.93,1.25,5.18,3.09,1.01,1.24
GGAACGAGGTCATTCGAGTTGATAGCATGGCGAT,6.09,6.21,4.87,7.11,4.76,2.26,6.31
TCTCGGAGGACACAAAGGTCAGAGCTTTCCAGAG,4.8,5.32,0.957,4.32,3.45,0.913,2.06
CGTCCAAGGTCTAGGTCAGTGAAAGAGACTCGAA,1.6,2.4,0.323,0.486,1.86,0.936,0.00097
AGAATGAGGTTACCAAAGTTCAGGGAAACGCTTG,4.44,3.52,1.62,4.3,4.02,0.878,2.32
CTATGTAGGTCAAGGGGGTCATTCAGTTTGAAAG,7.26,6.93,3.29,7.64,4.27,2.15,7.37
GATACAGGGTCAAGGTCAGAGTACGCGTATTGAT,6.26,6.78,2.78,6.63,4.45,3.55,4.39
ATATGTAGGATAGCTGGGGTCATTCAGACTAGGC,3.3,2.31,1.61,4.92,4.2,3.17,5.01
CGAACTAGGTCGTCCAGGACAGTGAATACATTGA,0.869,1.08,1.02,0.72,2.27,0.874,0.591
CGAACTACGTCATCCAGGACAGTGAATACATTGA,0.374,0.537,0.498,0.2,1.27,1.03,0.313
TAGCCTAGGTCATTCAGGGGCCACTATAGAAAGC,6.46,4.76,1.94,3.21,3.89,1.05,1.92
TGTCAACGTTCAAAGGTAACGTAAGTATCCACAC,1.28,1.09,-0.465,1.27,1.46,-0.221,-0.0342
GATACAGGGTCAGCTACAGGCCAGAGTATGGAAA,5.37,4.29,1.25,4.23,2.83,0.162,0.801
TCGAGTAGGTCACGGGGGCATTCAGGGATGAAGA,6.77,6.69,2.23,6.31,4.48,1.6,3.74

Sequence,PBM binding z-score [1],PBM binding z-score [2],PBM binding z-score [3],PBM binding z-score [4],PBM binding z-score [5],PBM binding z-score [6],PBM binding z-score [7]
GATACAGGGTCGGCTAGAGGCCAGAGTATGGAAA,4.14,1.5,-0.0719,1.49,1.22,-0.62,0.35
CCTACTCGGCCAAAAAGGTCATTGATGCCGATAA,4.7,4.45,1.13,4.82,3.33,1.22,2.91
CCTACTGGGCCACGAAAGGCCATTGATTCAGTGA,0.332,0.725,-0.292,-0.0677,1.15,-0.457,-0.271
GTTACAGGGTCAAGGCCAGAGTACGCGTATTGAT,5.65,5.24,2.91,6.16,3.62,1.53,2.86
TAGCCTAGGTCATACAGGGGCCAGTATAGAAAGC,5.98,4.71,1.04,3.26,3.27,0.799,0.824
CAAACTAGGTCACCGAAAGGTCAAAGTCCGCATG,8.9,8.27,2.98,7.88,4.72,2.96,4.24
AATACAAGGTCATCGTAGGCCAGAGTACGCACAG,6.21,6.23,3.94,6.37,4.47,2.74,4.03
TCTGCTAGGTCAACGATGGTCAGTTAATCTGCTA,4.12,4.95,0.834,2.5,2.93,0.73,-0.183
TAGCCTAGGTCATGCGGCCCAGTATAGTGTCGGC,3.79,4.07,0.176,2.87,2.89,0.868,0.276
CCTACTGGGCCAAAGAGGTCATTGATGCCGATAA,4.01,3.31,1.39,4.45,3.35,0.927,3.97
CCTAGTTGGTCAAGGTCACACCCGCTATAGGTAC,4.26,4.56,1.78,4.2,3.94,4.24,3.57
GCTGCTAGGTCAACTGATGGTCATCTAAAGCTCG,5.46,5.43,1.87,3.25,3.09,1.12,0.187
CCTAGTTGGTCAAGGTCACATACGCTATAGGTAC,4.18,4.37,2.21,3.89,3.96,3.88,3.56
CACACTAGGTCACAGAGGTCAAAGTCCGTGCGTA,7.55,8.04,3.26,8.19,4.84,3.29,7.03
CCTCGGAGGACAACAGGAGGTCATAGCTGCCAGA,3.93,3.78,1.1,3.09,3.58,1.5,2.44
CGAACTAGGTCATTGACAGGACAATGAATAGTAA,4.78,4.69,2.44,2.79,2.91,0.699,1.62
AATACAGGGTCATCGTACGCCAGAGTACGCACAG,5.65,4.81,3.46,6.92,3.87,1.73,4.17
CCTACGGGGCCACGAAAGGTCATTGATTCAGTGA,5.49,5.3,0.662,5.74,4.64,0.878,2.64
TTACCAAGGTGAACGGTCGTTGATGCACGCCTTG,0.796,0.84,-0.078,1.24,1.93,0.872,-0.356

Sequence,PBM binding z-score [1],PBM binding z-score [2],PBM binding z-score [3],PBM binding z-score [4],PBM binding z-score [5],PBM binding z-score [6],PBM binding z-score [7]
CGTCCAAGGTCAATGCTAGATCAGTGAAAGCATT,5.61,5.86,3.56,4.83,3.51,1.97,2.34
TCTTGTAGGTCAATAGAGGTTAAGAAAGTGCGCT,4.56,5.15,1.88,4.31,4.71,0.329,1.63
ATATGTAGGTTACATCCGGGTCATCCAGGCTATG,3.98,2.1,0.681,2.89,3.89,2.64,2.44
GATATAGGGTCAGCTAGAGGCCAGAGTATGGAAA,6.81,5.11,1.67,4.63,3.42,0.95,0.867
CGAACAAGGTCATTGACAGGACAGTGAATAGTAA,6.27,5.95,4.45,5.53,3.96,2.16,3.2
CCTACTGGGCCACTAAAGGTCATTGATTCAGTGA,4.48,4.5,0.757,4.87,3.61,0.905,2.62
TCTGCTAGGTCATCGATGGTCAGCTAATCTGCTA,3.79,4.88,1.53,2.73,3.33,0.553,-0.0904
CGTCAAAGTTCAAGGTCACGTAACAGAAAGCAGC,7.15,8.05,4.52,7.07,4.54,4.62,5.21
TATAAAGGGTCAAAGGCCAGAGTACGAATGTCGA,6.39,6.63,3.06,7.08,3.11,-0.348,2.46
CATACAGGGTCGGCTAGGCCAGAGTAGGGACGGC,0.866,1.16,-0.309,0.983,0.966,-0.41,0.745
CGTTCAAGGTCAAAGGTCAGTGAAGAGATGACGG,8.78,8.73,4.53,10.3,5.04,3.34,3.81
CGAACTAGGTCAAGGACAGTAAATCTCCGCACGC,4.01,4.54,1.47,2.55,3.16,2.01,0.575
CCGAATAGGTTACGAGGGGGCATTCAGTGCGAAT,3.99,2.87,1.75,3.03,4.03,0.692,3.51
TAGCCTAGGTCACATCGGGCCAGTATACGCTATA,4.02,4.72,0.602,3.09,4.5,1.15,0.412
GGAACGAGGGCAAAGTTCATAGCATCTGTCGACG,5.71,3.92,3.54,6.27,3.03,0.017,4.43
TCTCGGAGGACACTAAAGGTCAGAGCTCGACATC,4.4,4.68,1.11,3.98,3.48,1.1,0.787
CCTAGCAGGCCAATCTAGGTCACTCAAGGCTTGA,1.5,1.85,0.439,0.64,4.18,1.57,0.1
ACTTAAGGGTCAACGAGGTTATAGCACGCGTATA,6.9,6.85,3.8,7.56,4.4,1.07,5.42
